Measurements as given in PubChem BioAssay AID1645855 (Buhrlage Lab, Dana-Farber Cancer Institute and Novartis …, 2021).
Among all 47,000 compounds or so, about 3,100 (6.6%) were called active. Only a selection was taken, and actives are over-represented in it overall. A number with no mark means an inactive call. No stated cut-off is given here; in the data, active means inhibition above about 30%; inactive means the rest.

Target: Ubiquitin carboxyl-terminal hydrolase 17-like protein 5 (Homo sapiens) (UniProt A8MUK1)
Assay: blocks human USP17 ubiquitin-rhodamine cleavage (AID 1645855)
Details: purified USP17, Ub-rhodamine cleavage fluorescence, 3 h; at 50 µM; active compounds read high

Ubiquitin carboxyl-terminal hydrolase 17-like protein 5 (Homo sapiens), sequence (A8MUK1 whole entry, looked up): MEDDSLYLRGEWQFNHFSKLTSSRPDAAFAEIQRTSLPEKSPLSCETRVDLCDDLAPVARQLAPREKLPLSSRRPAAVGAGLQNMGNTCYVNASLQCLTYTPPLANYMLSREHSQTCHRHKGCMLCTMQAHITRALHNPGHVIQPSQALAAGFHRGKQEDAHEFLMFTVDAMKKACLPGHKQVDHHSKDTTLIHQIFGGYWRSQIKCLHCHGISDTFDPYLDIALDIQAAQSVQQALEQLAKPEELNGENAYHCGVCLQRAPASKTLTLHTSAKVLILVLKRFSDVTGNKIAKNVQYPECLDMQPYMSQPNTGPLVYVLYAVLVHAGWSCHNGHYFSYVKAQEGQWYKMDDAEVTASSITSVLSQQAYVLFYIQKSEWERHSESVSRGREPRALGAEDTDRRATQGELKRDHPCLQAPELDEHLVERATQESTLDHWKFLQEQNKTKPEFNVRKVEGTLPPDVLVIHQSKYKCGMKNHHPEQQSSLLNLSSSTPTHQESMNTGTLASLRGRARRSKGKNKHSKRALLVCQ

Row | Compound | inhibition
1 | O=C(CCc1nnc2ccc(N3CCCCC3)nn12)NCCC1=CCCCC1 | 1.2%
2 | COc1cccc(C(=O)NCc2ccc(-c3nc4cnccc4o3)cc2)c1 | 25.2%
3 | CCn1cc(S(=O)(=O)CC(=O)Nc2ccccc2C(F)(F)F)c2ccccc21 | -1.62%
4 | O=C1CCC(=O)N(O)CCCCCNC(=O)CCC(=O)N(O)CCCCCNC(=O)CCC(=O)N(O)CCCCCN1 | 23.5%
5 | O=c1c2ccccc2ncn1Cc1noc(-c2ccccc2F)n1 | -0.0976%
6 | Cc1ccc(CNC(=O)c2ccc(-c3cccnc3)nc2)cc1 | 9.44%
7 | O=C(NCC(c1ccccc1)N1CCCCC1)c1cc(-c2cccs2)on1 (stereo unspecified) | -11.5%
8 | COCCn1c(=O)[nH]c2cc(C(=O)N3CCC(Cc4ccccc4)CC3)ccc2c1=O | 2.53%
9 | CC(C)c1ccc(OCC(=O)NCc2nnnn2-c2ccc(Cl)cc2)cc1 | 11.8%
10 | Cc1ccc(-c2nc3c4c(C)c(C)n(-c5cccnc5)c4ncn3n2)cc1 | 17%
11 | O=c1c2ccccc2c(-c2nc(-c3ccncc3)no2)cn1-c1ccc(F)cc1 | 37.7% (active)
12 | CCCSc1nc(NCC2CCCO2)c2c3c(sc2n1)COC(C)(C)C3 (stereo unspecified) | -37.2%
13 | COc1ccc(CC(=O)Nc2ccc3c(c2)CN(C(=O)c2ccco2)CC3)cc1 | 46.1% (active)
14 | Cc1ccc(C(=O)N(Cc2cc(=O)[nH]c3ccccc23)C(C)C)cc1F | 0.00655%
15 | Cc1c(Cl)cccc1NC(=O)CCn1cnc2ccccc2c1=O | 55.3% (active)
16 | CN(CC(=O)Nc1cccc(C(F)(F)F)c1)Cc1nc2ccccc2c(=O)[nH]1 | -13.9%
17 | CCc1cc(=O)n(CC(=O)NCc2ccccc2)c(N2CCOCC2)n1 | -0.113%
18 | CCCCCCSc1ncnc2c1sc1nc(-c3ccccc3)c3c(c12)CC(C)(C)OC3 | 3.28%
19 | CCc1cc(=O)n(CC(=O)NC2CCCC2)c(N2CCOCC2)n1 | 0.695%
20 | CCOc1nc2cccnc2n(CC(=O)Nc2ccc(F)cc2F)c1=O | -5.53%
21 | CC(NC(=O)CN1C(=O)C2CCCN2C(=O)c2ccc(F)cc21)c1ccccc1 (stereo unspecified) | -12.4%
22 | COc1cc(C)c(CN2CCc3c(nc4cc(-c5cc(C)on5)[nH]n4c3=O)C2)cc1OC | 4.84%

Row | Compound | inhibition
23 | CS(=O)(=O)c1cnc(N2CCCCC2)nc1C1CCN(C(=O)CCc2ccco2)CC1 | 5.15%
24 | CCOc1ccc2nc(NC(=O)CN3CCC(C(N)=O)CC3)sc2c1 | -0.089%
25 | CCOC(=O)c1[nH]c2cc(OC)c(OC)cc2c1NC(=O)c1cc2cccc(OC)c2o1 | -23.6%
26 | Cc1cc(-c2cncnc2-c2ccc(CNC(=O)Cc3ccccc3C)cc2)on1 | 18.8%
27 | Cc1ccnc(Nc2nc(-c3ccccc3)c3cc(Cl)ccc3n2)n1 | 91.1% (active)
28 | CCCc1nc2sc3c(N4CCC(C)CC4)ncnc3c2c2c1CCC2 | -14.3%
29 | Cn1cnnc1SCC(=O)Nc1ccc(N2CCOCC2)c(Cl)c1 | -11.6%
30 | Cc1nn(-c2ccccc2)c(C)c1S(=O)(=O)N1CCCCC1 | 3.01%
31 | Cc1ccc(CN2CCC(N3CCN(C(=O)c4c(C)nn(C)c4C)CC3=O)CC2)cc1 | 2.05%
32 | CCN1CCN(c2nc(F)c3c(c2F)S(=O)(=O)CCN3CC2CCCO2)CC1 (stereo unspecified) | 16.6%
33 | COc1ccccc1NC(=O)C1=C(C)Nc2ncnn2C1c1ccc(C)o1 (stereo unspecified) | 0.179%
34 | Cc1ccc2nc(CCC(=O)NCc3ccc(F)cc3F)n(C)c(=O)c2c1 | 10.9%
35 | O=C(c1noc2c1CCCC2)N1CCCC(c2ccn[nH]2)C1 (stereo unspecified) | 0.07%
36 | Cn1cc(CN2CCC3(CC2)Nc2cc(Cl)ccc2C2=NCCN23)cn1 | -4.3%
37 | O=C(C1CCN(S(=O)(=O)c2ccc(Cl)cc2)CC1)N1CC[C@@]2(O)CCCC[C@H]2C1 | -1.48%
38 | O=C(Nc1ccc2sc(NC(=O)C3CCCCC3)nc2c1)NC1CCCC1 | 20.6%
39 | O=C(Cc1csc(NC(=O)c2ccc(=O)[nH]c2)n1)NCc1ccco1 | -18.1%
40 | CSc1cccc(NC(=O)COc2ccc(C(=O)c3ccccc3)cc2)c1 | 12.9%
41 | Cc1ccc2[nH]c3c(=O)n(Cc4ccccn4)cnc3c2c1 | 48.9% (active)
42 | O=C(CCc1nnc2ccc(N3CCCCC3)nn12)Nc1ccc(S(=O)(=O)N2CCCCCC2)cc1 | 16.3%
43 | Cn1nc(C(=O)Nc2ccc(F)cc2)c(=O)c2ccccc21 | 32.8% (active)
44 | Cc1ccc2[nH]cc(C(C(=O)O)N3CCN(c4ccc(C(F)(F)F)cn4)CC3)c2c1 (stereo unspecified) | -4.78%

Row | Compound | inhibition
45 | O=C(Nc1cccc2ccccc12)N1CCN(Cc2ccc3c(c2)OCO3)CC1 | 41% (active)
46 | O=C(CSc1ncnc2nc[nH]c12)NC1CCCCC1 | -12.5%
47 | Cc1cccc(NC(=O)Cn2c(C)ncc(C(=O)NC3CCCC3)c2=O)c1C | 2.77%
48 | COc1ccc2[nH]c(C)c(CCNC(=O)c3cccs3)c2c1 | 0.591%
49 | COc1ccc(S(=O)(=O)N2CC(C(=O)NC3CCCCC3)C3(CCOCC3)C2)cc1 (stereo unspecified) | 0.196%
50 | Fc1cccc(Nc2nc(-c3ccncc3)nc3c2CCC3)c1 | 48.8% (active)
51 | CCC(=O)Nc1nc2cc(NC(=O)c3ccc(OC)cc3)ccc2s1 | 30.9% (active)
52 | O=C(NCCc1ccc(F)cc1)N1CC[C@@H]2CN(Cc3ccncc3)S(=O)(=O)[C@@H]2CC1 | -15.9%
53 | Cc1nc(-c2ccc(C)c(S(=O)(=O)NCC(=O)Nc3cccc(Cl)c3)c2)no1 | -1.55%
54 | Cc1ccc(-c2nc(-c3cccc(-c4ccnn4C)c3)no2)cc1 | 5.04%
55 | O=C(COc1ccc2ccccc2c1)NCc1nnnn1-c1ccc(Cl)cc1 | 49.4% (active)
56 | O=C(COC(=O)c1ccc(F)c(S(=O)(=O)N2CCOCC2)c1)NCc1ccc2c(c1)OCO2 | 16.1%
57 | COc1ccc(CNC(=O)c2ccccc2-c2ncc(-c3ccccc3)o2)cc1 | 37.9% (active)
58 | CC1=C(C(=O)Nc2ccccc2)C(c2cccs2)n2ncnc2N1 (stereo unspecified) | -10.9%
59 | O=C(Nc1cc(-c2ccccc2)nn1C1CCS(=O)(=O)C1)c1ccccc1F (stereo unspecified) | -23.8%
60 | Cc1noc2nc(C3CC3)cc(C(=O)Nc3nc4ccccc4s3)c12 | -4.21%
61 | c1ccc(-c2nc3c4ccccc4nc(NC4CCCC4)n3n2)cc1 | -4.03%
62 | CCNC(=O)c1cccc(Nc2c(-c3ccc(Cl)cc3)nc3cnccn23)c1 | -21.3%
63 | COc1ccccc1NC(=O)N1CCN(Cc2nc3ccccc3o2)CC1 | -4.24%
64 | COc1ccc(C(=O)O)cc1S(=O)(=O)Nc1ccc(-c2ccccc2)cc1 | -9.74%
65 | CC(C)=CCc1cc(O)ccc1O | 4.38%
66 | CCN1[C@H]2CCN(C(=O)C3(C#N)CC3)CC[C@@H]2Oc2ccccc2S1(=O)=O | -12.7%

Row | Compound | inhibition
67 | O=c1[nH]c(-c2ccccn2)nc2c1CCN(Cc1cnn(-c3ccc(F)cc3)c1)C2 | 43.5% (active)
68 | O=C(COC(=O)c1ccc2[nH]c3c(c2c1)CCCC3)Nc1ccc(N2CCOCC2)cc1 | 31% (active)
69 | O=C(C1CCCN(S(=O)(=O)N2CCOCC2)C1)N1CCN(Cc2ccccc2)CC1 (stereo unspecified) | -0.311%
70 | CCc1cccc(C)c1NC(=O)Cn1nc2ccc(C(=O)NCc3ccccc3)cn2c1=O | 16.4%
71 | CC(CCc1ccccc1)NC(=O)c1cc2cc(Oc3ccccc3)ccc2[nH]1 (stereo unspecified) | 32.3% (active)
72 | O=CN1c2ccccc2NC(=O)CC1c1ccccc1 (stereo unspecified) | -3.98%
73 | CNc1nc2c(c(=O)n1-c1ccccc1OC)CCN(C(=O)N1CCOCC1)C2 | -2.32%
74 | Cc1nnc2c(NC(=O)Cc3cccc(C(F)(F)F)c3)cccn12 | -9.8%
75 | CCOc1ccc(C(=O)C[n+]2cc(-c3ccccc3)n3c2CCC3)cc1 | 3.07%
76 | O=C(Nc1ccc2oc(-c3ccccc3)nc2c1)c1cccc(-n2cnnc2)n1 | -0.426%
77 | O=C1N(c2cccc(F)c2)c2ncccc2S(=O)(=O)N1Cc1ccccc1 | 2.92%
78 | Cc1ccccc1CNC(=O)Cn1c(=O)ccn(Cc2ccc(F)cc2)c1=O | 42.9% (active)
79 | COc1ccc(N2CCN(Cc3cc(=O)oc4cc(O)ccc34)CC2)cc1 | 4.8%
80 | CC(=O)c1ccc(N2CCN(C(=O)c3ccc4noc(-c5ccccc5)c4c3)CC2)cc1 | -0.00315%
81 | Clc1ccc2ncnc(NC3CCCCC3)c2c1 | 39.8% (active)
82 | CCCNC(=O)c1nn(-c2ccc(F)cc2)c2c1CCCCC2 | 3.82%
83 | Cc1noc(-c2ccc3nnc(CC(=O)Nc4ccc(C)c(F)c4)n3c2)n1 | -2.57%
84 | CC(C)OCCCn1c(=O)c2ccccc2n2c(CCC(=O)NCCN3CCN(c4cccc(Cl)c4)CC3)nnc12 | 8.41%
85 | O=C(Cc1ccccc1)N1CCN(c2ccc(N3CCCC3)nn2)CC1 | 15%
86 | CCn1c(CC(=O)Nc2ccccc2)nnc1SCC(=O)N1CCOCC1 | 1.1%
